Measured values reported in PubChem BioAssay (NCATS).
Records with an inconclusive call do not appear. Activity calls are given as the source filed them. Calls come from the whole dose curve; as a rule, active = well fitted curve in the direction sought with a large enough effect; inconclusive = small, poorly fitted or top-dose-only effect, or another doubt; inactive = no such curve, though single readings can be large; an effect the other way counts as inactive or inconclusive.

Columns and labels:
CRL-7250 = normal cell line; test: Cytotoxic Profiling of Annotated Libraries Using Quantitative High-Throughput Screening (AID 1296008); conditions: Five cell lines viability, CellTiter-Glo ATP luminescence, 48-72 h; max response: hits give low values; note: nearly all actives have a fitted effect of over 60% in size; note: potency is the fitted concentration of half-maximal effect
Summary of the method: (§1)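 Compounds were pin-transferred onto cells and incubated 48 or 72 hr at 37 degree Celsius, 95% humidity. CellTiter-Glo was added, plates sat 10 min at room temperature, then ATP-coupled luminescence was imaged as the viability read-out.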

HaCat [1] = test: as above; conditions: Five cell lines viability, CellTiter-Glo ATP luminescence, 48-72 h; max response: hits give low values
Summary of the method: as §1

KB-3-1 = test: as above; conditions: Five cell lines viability, CellTiter-Glo ATP luminescence, 48-72 h; max response: hits give low values
Summary of the method: as §1

NIH3T3 [2] = test: as above; conditions: Five cell lines viability, CellTiter-Glo ATP luminescence, 48-72 h; max response: hits give low values
Summary of the method: as §1

MCC-13 = test: qHTS assay to identify novel small-molecules to repurpose for Merkel cell carcinoma treatment (AID 1296009); conditions: MCC and control cell lines, CellTiter-Glo viability, 72 h; series mostly up to 46 µM; note: nearly all actives have a fitted effect of over 60% in size; note: potency is the fitted concentration of half-maximal effect
Summary of the method: (§2)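 Luminescence from CellTiter-Glo, read 10 min after addition at room temperature, reported viability following a 72 hr, 37 degree celsius treatment with NPC or MIPE compounds in titration; values normalized to plate controls.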

MCC-26 = test: as above; conditions: MCC and control cell lines, CellTiter-Glo viability, 72 h; series mostly up to 46 µM
Summary of the method: as §2

WaGa = test: as above; conditions: MCC and control cell lines, CellTiter-Glo viability, 72 h; series mostly up to 46 µM
Summary of the method: as §2

C33A = test: Primary qHTS to identify gynecologic anti-cancer compounds using libraries of approved drugs and bioactive compounds (AID 1345084); conditions: Gynecologic cancer cell panel viability, ATPlite luminescence, 48 h; series mostly up to 57.5 µM; note: nearly all actives have a fitted effect of over 55% in size
Summary of the method: (§3)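 Cell viability after 48 h drug treatment, ATPlite luminescence readout; five doses.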

CAOV3 = test: as above; conditions: Gynecologic cancer cell panel viability, ATPlite luminescence, 48 h; series mostly up to 57.5 µM
Summary of the method: as §3

CASKI = test: as above; conditions: Gynecologic cancer cell panel viability, ATPlite luminescence, 48 h; series mostly up to 57.5 µM
Summary of the method: as §3

Es-2 = test: as above; conditions: Gynecologic cancer cell panel viability, ATPlite luminescence, 48 h; series mostly up to 57.5 µM
Summary of the method: as §3

HeLa = test: as above; conditions: Gynecologic cancer cell panel viability, ATPlite luminescence, 48 h; series mostly up to 57.5 µM
Summary of the method: as §3

Hek293T = test: as above; conditions: Gynecologic cancer cell panel viability, ATPlite luminescence, 48 h, control line for the selectivity index; series mostly up to 57.5 µM
Summary of the method: as §3

HEK293 = test: Cytotoxic Profiling of Annotated Libraries Using Quantitative High-Throughput Screening (AID 1296008); conditions: Five cell lines viability, CellTiter-Glo ATP luminescence, 48-72 h; max response: hits give low values; note: nearly all actives have a fitted effect of over 60% in size; note: potency is the fitted concentration of half-maximal effect
Summary of the method: as §1

UISO = test: qHTS assay to identify novel small-molecules to repurpose for Merkel cell carcinoma treatment (AID 1296009); conditions: MCC and control cell lines, CellTiter-Glo viability, 72 h; series mostly up to 46 µM; note: nearly all actives have a fitted effect of over 60% in size; note: potency is the fitted concentration of half-maximal effect
Summary of the method: as §2

HACAT [3] = test: as above; conditions: MCC and control cell lines, CellTiter-Glo viability, 72 h; at 44.8 µM (top of the series) unless noted
Summary of the method: as §2

MKL-1 = test: as above; conditions: MCC and control cell lines, CellTiter-Glo viability, 72 h; series mostly up to 46 µM
Summary of the method: as §2

MKL-2 = test: as above; conditions: MCC and control cell lines, CellTiter-Glo viability, 72 h; series mostly up to 46 µM
Summary of the method: as §2

NIH3T3 [4] = test: as above; conditions: MCC and control cell lines, CellTiter-Glo viability, 72 h; at 44.8 µM (top of the series) unless noted
Summary of the method: as §2
% is set by controls: 0 for no effect and ±100 for the full control effect.

C[C@]12CC[C@@H]3c4ccc(O)cc4C[C@@H](CCCCCCCCCS(=O)CCCC(F)(F)C(F)(F)F)[C@H]3[C@@H]1CC[C@@H]2O (stereo partly specified)
inactive: max response (CRL-7250) -49.4% | max response (HaCat [1]) -6.63% | max response (KB-3-1) 3.54% | max response (NIH3T3 [2]) -7.29% | Potency (MCC-13) | Potency (MCC-26) | Potency (WaGa) | Potency (C33A) | Potency (CAOV3) | Potency (CASKI) | Potency (Es-2) | Potency (HeLa) | Potency (Hek293T)

COC(=O)C1=C(C)NC(C)=C(C(=O)OCCN(C)Cc2ccccc2)C1c1cccc([N+](=O)[O-])c1 (stereo unspecified)
inactive: Potency (C33A) | Potency (CASKI) | Potency (Es-2)
active: Potency (CRL-7250) 21.1 µM | Potency (HEK293) 11.9 µM | Potency (NIH3T3 [2]) 26.6 µM | Potency (UISO) 23.7 µM

COc1ccc(CN(CCN(C)C)c2ccccn2)cc1
inactive: max response (CRL-7250) 1.58% | outcome (HaCat [1]) | max response (NIH3T3 [2]) 2.14% | outcome (HACAT [3]) | Potency (MCC-13) | Potency (MCC-26) | Potency (MKL-1) | Potency (MKL-2) | Potency (UISO) | Potency (WaGa) | Potency (C33A) | Potency (CAOV3) | Potency (CASKI) | Potency (Es-2) | Potency (HeLa) | Potency (Hek293T)

C=CCc1ccccc1OCC(O)CNC(C)C (stereo unspecified)
inactive: max response (CRL-7250) -1.4% | max response (HaCat [1]) 4.41% | max response (KB-3-1) 2.54% | max response (NIH3T3 [2]) -0.59% | Potency (MCC-13) | Potency (MCC-26) | Potency (MKL-1) | Potency (MKL-2) | Potency (UISO) | Potency (WaGa) | Potency (C33A) | Potency (CASKI) | Potency (Es-2) | Potency (HeLa) | Potency (Hek293T)

CCOC(=O)C1=C(C)NC(C)=C(C(=O)OC)C1c1cccc([N+](=O)[O-])c1 (stereo unspecified)
inactive: outcome (CRL-7250) | outcome (HaCat [1]) | max response (KB-3-1) -12.8% | max response (NIH3T3 [2]) -0.464% | outcome (HACAT [3]) | Potency (MCC-13) | Potency (MCC-26) | Potency (MKL-1) | Potency (MKL-2) | Potency (UISO) | Potency (WaGa) | Potency (C33A) | Potency (CASKI) | Potency (Es-2) | Potency (HeLa) | Potency (Hek293T)

CCN(CC)CCCN(c1ccccc1)C1Cc2ccccc2C1
inactive: max response (CRL-7250) 2.42% | outcome (HaCat [1]) | max response (NIH3T3 [2]) -8.45% | outcome (HACAT [3]) | Potency (MCC-13) | Potency (MCC-26) | Potency (MKL-1) | Potency (UISO) | Potency (CASKI) | Potency (Es-2) | Potency (HeLa)

OCCN1CCN(CCCN2c3ccccc3C=Cc3ccccc32)CC1
inactive: outcome (CRL-7250) | outcome (HaCat [1]) | max response (KB-3-1) -12.9% | outcome (NIH3T3 [2]) | outcome (HACAT [3]) | Potency (MCC-13) | Potency (MCC-26) | Potency (MKL-1) | Potency (MKL-2) | outcome (NIH3T3 [4]) | Potency (UISO) | Potency (C33A) | Potency (CAOV3) | Potency (CASKI) | Potency (Es-2) | Potency (HeLa) | Potency (Hek293T)

c1cnc(N2CCN(Cc3ccc4c(c3)OCO4)CC2)nc1
inactive: max response (CRL-7250) -1.35% | outcome (HaCat [1]) | max response (KB-3-1) -6.36% | max response (NIH3T3 [2]) -2.83% | outcome (HACAT [3]) | Potency (MCC-13) | Potency (MCC-26) | Potency (MKL-2) | Potency (UISO) | Potency (WaGa) | Potency (C33A) | Potency (CAOV3) | Potency (CASKI) | Potency (Es-2) | Potency (HeLa) | Potency (Hek293T)

CN(C)[C@@H]1C(=O)C(C(N)=O)=C(O)[C@@]2(O)C(=O)C3=C(O)c4c(O)ccc(Cl)c4[C@@H](O)[C@H]3C[C@@H]12
inactive: outcome (CRL-7250) | outcome (HaCat [1]) | max response (KB-3-1) -3.68% | outcome (NIH3T3 [2]) | outcome (HACAT [3]) | Potency (MCC-13) | Potency (MCC-26) | Potency (MKL-1) | Potency (MKL-2) | outcome (NIH3T3 [4]) | Potency (UISO) | Potency (WaGa) | Potency (C33A) | Potency (CAOV3) | Potency (CASKI) | Potency (Es-2) | Potency (HeLa) | Potency (Hek293T)

OC(CCN1CCCCC1)(c1ccccc1)C1CCCCC1 (stereo unspecified)
inactive: outcome (CRL-7250) | outcome (HaCat [1]) | max response (KB-3-1) -15.6% | max response (NIH3T3 [2]) -0.663% | outcome (HACAT [3]) | Potency (MCC-13) | Potency (MCC-26) | Potency (MKL-1) | Potency (MKL-2) | Potency (UISO) | Potency (WaGa) | Potency (C33A) | Potency (CAOV3) | Potency (CASKI) | Potency (Es-2) | Potency (HeLa) | Potency (Hek293T)
